Screening data: PubChem BioAssay, National Center for Advancing Translational Sciences (NCATS)
Hits are enriched below; roughly 11% of the tested compounds scored in any of these assays.
PNC inhibitor: blocks assembly of the perinucleolar compartment; 3.1% of 140,000 active; AID 2417; activity change (PNC), negative = inhibition, % at 10 µM; PC3M PTB-GFP, PNC prevalence imaging, 16 h; active compounds read low;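 active = readout at or below -70, meaning at least 70% loss of cells showing the perinucleolar compartment, a nuclear body marking cancer cells; inconclusive = readout between -30 and a set limit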;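 also: plate controls were DMSO wells for no effect and camptothecin positive control wells for full effect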
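PC3M cells stably expressing PTB-GFP, 750–1000 cells/well, treated 16 h at 37 °C with compound (23 nl of library stock), in duplicate. After paraformaldehyde fixation and Hoechst stain, imaged at 20x; PNC prevalence scored by image analysis.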
ALDH1A1 inh: ALDH1A1 (human) enzyme inhibition. P00352. AID 1030. 7.3% of 220,000 active. Potency, µM (top dose mostly 75.3 µM), for the others: top-dose activity, negative = inhibition, actives largely listed as inhibitors. Purified ALDH1A1, NADH fluorescence, propionaldehyde substrate; active = well fitted inhibition curve with a large enough effect, not every such curve was filed as active; inconclusive = small, poorly fitted or top-dose-only effect, or another doubt; inactive = no such curve, though single readings can be large or run the other way;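 also: potency is read from the fitted curve at half-maximal effect; plate controls were no enzyme wells and a reference inhibitor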
HTT aggregate: inhibitors of mutant huntingtin aggregate formation in PC12 cells; PC12 HttQ103-GFP aggregates, Acumen cytometry, 40 h; Potency, µM (top dose mostly 46.1 µM), for inactives: at the top dose activity change, negative = inhibition, actives largely listed as inhibitors; 1.1% of 220,000 active; also: potency is read from the fitted curve at half-maximal effect; % is scaled to controls: 0 for no effect and ±100 for the full control effect; nearly all actives have a fitted effect of over 60% in size
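Ecdysone-promoter PC12 model expressing HTT exon 1 Q103 fused to GFP, induced by tebufenozide at 100 nM final. Compounds titrated; aggregates sized 1–25 µm scored on a 488 nm laser cytometer.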
RGS12 GoLoco inh: blocks human Gai1 binding to RGS12 GoLoco peptide, red readout | P63096 | Potency, µM (highest dose often 61.6 µM), inactives show at the top dose activity, negative = inhibition, hits mostly inhibitors | Gai1:RGS12 GoLoco peptide FP, rhodamine, 10 min | 0.44% of 230,000 active; active = well fitted inhibition curve with a large enough effect, not every such curve was filed as active; inactive = no such curve, though single readings can be large or run the other way; also: potency is read from the fitted curve at half-maximal effect; % is scaled to controls: 0 for no effect and ±100 for the full control effect; nearly all actives have a fitted effect of over 30% in size
Target sequence (P63096 whole entry, looked up): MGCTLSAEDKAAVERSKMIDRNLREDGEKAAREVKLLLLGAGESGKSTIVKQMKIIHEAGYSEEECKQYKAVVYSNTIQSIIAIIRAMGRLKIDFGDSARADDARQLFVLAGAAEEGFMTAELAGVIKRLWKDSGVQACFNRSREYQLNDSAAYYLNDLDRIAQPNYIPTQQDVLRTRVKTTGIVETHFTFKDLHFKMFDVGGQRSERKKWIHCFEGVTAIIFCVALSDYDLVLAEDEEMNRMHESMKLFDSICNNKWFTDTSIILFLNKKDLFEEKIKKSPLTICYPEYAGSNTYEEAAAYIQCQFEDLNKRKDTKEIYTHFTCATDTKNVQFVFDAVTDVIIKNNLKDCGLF
HTT ATP protect: Huntington cell model cytoprotection by ATP luminescence. PC12 HTT-Q103 induced, cytoprotection, ATP luminescence, 40 h. Potency, µM (titrated, usually from 56.4 µM), for inactives: cytoprotection (ATP increase), usual class: activators. 0.14% of 230,000 active. AID 1471; also: potency is read from the fitted curve at half-maximal effect; % of control where 0% means no effect; nearly all actives have a fitted effect of over 45% in size
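PC12 cells stably carrying ecdysone-inducible Htt exon 1 (Q103)–GFP were induced with 100 nM tebufenozide (final) alongside library compounds in a dose series. Cytoprotection was scored as retained ATP by ATPlite luminescence.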
HPGD block: blocks human HPGD enzyme activity; P15428; purified HPGD, NADH fluorescence kinetic, PGE2 substrate; 4.3% of 150,000 active; AID 894; Potency, µM, without a hit: at the highest dose activity change, negative = inhibition, usual class: inhibitors; active = well fitted inhibition curve with a large enough effect, not every such curve was filed as active; inconclusive = small, poorly fitted or top-dose-only effect, or another doubt; inactive = no such curve, though single readings can be large or run the other way; also: potency is read from the fitted curve at half-maximal effect; % is scaled to controls: 0 for no effect and ±100 for the full control effect
Target sequence (P15428 whole entry, looked up): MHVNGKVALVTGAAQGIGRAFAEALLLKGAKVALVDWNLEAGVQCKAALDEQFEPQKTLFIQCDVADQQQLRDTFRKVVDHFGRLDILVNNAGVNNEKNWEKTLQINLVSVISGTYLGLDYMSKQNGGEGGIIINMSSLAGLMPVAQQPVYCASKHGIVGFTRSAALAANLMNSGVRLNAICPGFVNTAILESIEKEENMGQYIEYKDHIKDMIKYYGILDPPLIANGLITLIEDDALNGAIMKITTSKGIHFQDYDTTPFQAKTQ
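20 nM HPGD preincubated 15 min at room temperature with compound in 50 mM Tris-HCl pH 8, 0.01% Tween 20. Started with 1 mM NAD+ and 30 uM prostaglandin E2; NADH fluorescence (360/450 nm) read 5 times over 30-s intervals, last minus first.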
The depositor's hits bear a star; u = inconclusive; x = no result given; [ ] = dose if it differs, or a comment. Unless noted, calls follow the shape of the dose curve; as a rule, active = well fitted curve in the direction sought with a large enough effect; inconclusive = small, poorly fitted or top-dose-only effect, or another doubt; inactive = no such curve, though single readings can be large; an effect the other way counts as inactive or inconclusive.

SMILES	PNC inhibitor	ALDH1A1 inh	HTT aggregate	RGS12 GoLoco inh	HTT ATP protect	HPGD block
CNC(=O)C(=O)NCC1OCCCN1S(=O)(=O)c1cccs1 (stereo not drawn)	17.2	u	-7.0%	5.4%	-20.7%[10 µM]	-2.4%
CCOC(=O)CNc1cccc(C(F)(F)F)c1	x	-7.2%	5.5%	1.6%	2.7%	x
COC(=O)c1ccc2nc(NC(=O)C(C)C)sc2c1	x	-0.7%	-15.0%	3.5%	-73.4%	x
COCCNC(=O)C(=O)NCCN1CCNCC1	x	7.0%	-5.4%	4.4%	-49.4%	x
Cc1cc(C)nc(N2CCCC(C(=O)Nc3ccc4nc(C)c(C)nc4c3)C2)n1 (stereo not drawn)	5.0	15.8µM*	-3.9%	11.6%	-6.8%[10 µM]	-13.7%
CCCCNS(=O)(=O)c1ccc2nc(SCC(N)=O)[nH]c2c1	x	x	-0.6%[9.22 µM]	3.2%	-4.7%[10 µM]	x
CN(C)CCCn1cnc2cc(Cl)c(Cl)cc21	x	-2.8%[13.5 µM]	x	1.2%[14.2 µM]	7.6%[10 µM]	0.2%
Cc1onc(-c2c(F)cccc2Cl)c1C(=O)Nc1cccc(S(=O)(=O)NCc2ccco2)c1	x	-8.3%	-16.7%	8.9%	0.3%	x
COc1ccc(/C=N/NC(=O)CO/N=C(\C)c2cccs2)cc1	-9.5	22.4µM*	-7.6%[9.22 µM]	7.0%	7.0%	-19.9%
Cc1nc2cnc(N3CCOCC3)nc2n(C2CC2)c1=O	x	u	x	22.1%	-33.9%	x
Cc1ccc2c(c1)c1c3n2CC(=C2C(=O)OC(C)(C)OC2=O)NC3CCC1 (stereo not drawn)	7.6	10µM*	4.1%	2.3%	-29.8%[10 µM]	-17.0%
COc1ccc2nccc(SCC(=O)O)c2c1	x	4.7%[13.5 µM]	x	8.1%[14.2 µM]	1.1%[10 µM]	-11.7%
COc1ccc2c(c1)c1ncn(Cc3ccco3)c(=O)c1n2C	85.1	u	10µM*	8.8%	-29.4%	u
COC(=O)C1(O)CC(CC(C)C)=NN1C(=O)c1ccccc1 (stereo not drawn)	-124.4*	-2.7%	17.9%	-7.6%	8.3%[10 µM]	-1.4%
O=C1c2ccccc2S(=O)(=O)N1Cc1nc2ccccc2s1	21.4	-10.5%	1.7%	4.9%	-69.5%[10 µM]	-12.5%
CC(C)(C)OC(=O)N/N=C/c1c[nH]c2ccccc12	-109.0*	7.6%	1.3%	10.2%	x	-10.6%
Cc1cc2ccccc2n1CCNC(=O)Cc1cccc2ccccc12	-108.4*	u	-22.7%	7.4%	-11.2%[10 µM]	-28.9%
COc1ccc(-n2c(=S)[nH]c3cc(C(=O)Nc4ccccc4OC)ccc3c2=O)cc1	u	15.8µM*	7.9%	-18.1%	-22.1%[10 µM]	-12.8%
Brc1c(CSc2nnc(-c3ccco3)o2)nc2ccccn12	u	u	-25.4%	8.9%	-28.1%	7.94µM*
O=C(O)/C=C/C(=O)NCCNc1ncc(C(F)(F)F)cc1Cl	x	28.2µM*	10.0%[9.22 µM]	-1.3%	-43.7%[1.9 µM]	x
CCC(C)(C)C1CCC(=NNC(=O)c2ccoc2C)CC1 (stereo not drawn)	26.0	25.1µM*	u	-11.6%	-3.0%	-22.6%
COc1ccc(/C(C)=N\Nc2nc(-c3ccccc3)cc(=O)[nH]2)cc1	-4.7	u	5.9%	6.4%	7.8%[10 µM]	u
COC(=O)c1c(-c2cccc3ccccc23)csc1NC(=O)Cc1ccc(OC)c(OC)c1	-12.0	11.3%	12.6µM*	1.0%	3.2%[10 µM]	-13.4%
Cn1cnnc1Sc1ccc(/C=C(\CC(=O)O)c2nc3ccccc3s2)cc1[N+](=O)[O-]	x	20µM*	4.1%[9.22 µM]	8.3%	15.3%[10 µM]	x
COc1ccc(-c2nc3cnc(N4CCOCC4)nc3n(C[C@H]3CCCO3)c2=O)cc1	x	u	x	10.7%	-30.1%	x
SMILES	PNC inhibitor	ALDH1A1 inh	HTT aggregate	RGS12 GoLoco inh	HTT ATP protect	HPGD block
O=C(CSC1=NS(=O)(=O)c2ccccc21)Nc1ccccc1	0.0	0.562µM*	15.9%	-26.1%	1.4%	15.8µM*
Cn1c(=O)c2c(nc(NCc3ccccc3)n2Cc2ccc(F)cc2)n(C)c1=O	29.2	-6.1%	20µM*	-1.7%	-21.3%[10 µM]	-20.9%
COc1ccccc1N1CCN(C(=O)/C=C/c2cccc([N+](=O)[O-])c2)CC1	x	14.1µM*	8.8%[9.22 µM]	16.1%	-6.6%[10 µM]	x
COC(=O)NC(c1ccccc1)C1(C(=O)OC)C(=O)Cc2ccccc21 (stereo not drawn)	x	u	x	2.5%	-32.4%	-7.3%
COc1ccccc1NC(=S)NNC(=S)Nc1ccc(OC(F)F)cc1	14.4	7.08µM*	-8.5%	13.7%	14.8%[10 µM]	-18.5%
O=C1/C(=C\c2ccccn2)SC(=S)N1Nc1ncc(C(F)(F)F)cc1Cl	81.1	u	-8.3%	-18.2%	16.9%	31.6µM*
O=c1cc(-c2ccc(O)cc2)oc2cc(O[C@H]3OC(CO)C(O)C(O)C3O)cc(O)c12 (stereo partly drawn)	x	-0.8%	x	3.1%	5.3%	-8.3%
CC1(C)CC(=O)C(N=Nc2cc(Cl)c(Cl)c(Cl)c2)=C(O)C1	17.7	5.01µM*	18.4%	10.9%	-5.2%[10 µM]	-8.1%
CCN(CC)S(=O)(=O)c1cccc(NC(=O)COC(=O)CCC(=O)c2ccc(F)cc2)c1	-82.1*	-3.1%	1.9%	5.0%	x	1.3%
COc1cc(SSc2cc(OC)cc([N+](=O)[O-])c2N)c(N)c([N+](=O)[O-])c1	x	x	-19.7%[9.22 µM]	10µM*	-4.3%[10 µM]	x
COc1ccc2c(c1)O[C@H](c1ccc3c(c1)OCO3)[C@@H](OC(=O)NCCc1ccc(OC)c(OC)c1)C2=O	x	3.6%	x	0.0%	28.2%	-11.2%
C(=Nc1cccc2c(N=Cc3ccco3)cccc12)c1ccco1	x	u	u	-10.6%	x	x
COc1cccc(-n2nc(C(N)=O)c(O)cc2=O)c1	x	-0.5%	1.6%	-3.9%	-14.9%	x
COc1cccc(Cn2c(=O)c(-c3cccs3)nc3cnc(OCc4ccccc4)nc32)c1	x	u	x	8.1%	-28.0%	x
COC(=O)C/C=C/[C@@H](C)[C@H](O)c1ccccc1Br	x	12.2%	x	5.1%	u	2.0%
CCN1C(=O)c2cccc3c(S(=O)(=O)Nc4ccc(OC)cc4OC)ccc1c23	-20.6	11.2µM*	u	5.2%	-18.1%	-6.9%
CCCC12CN3CCN(CC(C3)/C1=N\NC(=O)c1ccccc1N)C2	-5.0	u	-2.7%	3.1%	-7.4%[10 µM]	u
O=c1[nH]n(CC2COC3(CCCCC3)O2)c(=O)c2ccccc12 (stereo not drawn)	10.1	12.6µM*	19.4%	0.4%	-19.0%	-17.8%
Cc1cccc(OCC(=O)Nc2ccc(N3CCN(C(=O)c4ccco4)CC3)cc2)c1	u	-2.4%	u	13.5%	-41.6%	-0.3%
Cc1noc(C)c1CCC(=O)N1CCCC(CCC(=O)NCc2ccc(F)c(F)c2)C1 (stereo not drawn)	x	-1.0%	-6.0%[9.22 µM]	24.8%	-13.7%[10 µM]	x
N[C@@H](CNO)C(=O)O	x	10.3%[13.5 µM]	x	0.0%[14.2 µM]	-1.2%[10 µM]	-10.9%
